According to the supplement of paper PMC3334620:
Over roughly 33,000 sequences, “E-score (-0.5 to 0.5)” has its median near -0.01; the highest 2% begin near 0.26. The full list was thinned out, with the highest values kept by preference.

target: Ste12 (UniProt P13574); test: PBM E-score (8-mer binding enrichment) (E-score (-0.5 to 0.5)); higher = stronger / more preferred TF binding; details: protein concentration: 200 nM; construct: GST-DNA-binding domain
Experimental: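 Universal 'all 10-mer' protein binding microarrays (Agilent AMADID 015681) probed with GST-tagged S. cerevisiae TFs (full-length or DBD) made by in vitro transcription/translation (PURExpress), about 100-200 nM. Bound TF was detected with fluorescent anti-GST. Each ungapped 8-mer (which stands for itself and its reverse complement) is scored by the PBM enrichment score (E-score), a modified Wilcoxon-Mann-Whitney statistic from -0.5 to +0.5, computed with the Universal PBM Analysis Suite. Scale: above 0.35 generally sequence-specific binding.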

UniProt P13574, sequence (P13574 whole entry, the tested form may be a part): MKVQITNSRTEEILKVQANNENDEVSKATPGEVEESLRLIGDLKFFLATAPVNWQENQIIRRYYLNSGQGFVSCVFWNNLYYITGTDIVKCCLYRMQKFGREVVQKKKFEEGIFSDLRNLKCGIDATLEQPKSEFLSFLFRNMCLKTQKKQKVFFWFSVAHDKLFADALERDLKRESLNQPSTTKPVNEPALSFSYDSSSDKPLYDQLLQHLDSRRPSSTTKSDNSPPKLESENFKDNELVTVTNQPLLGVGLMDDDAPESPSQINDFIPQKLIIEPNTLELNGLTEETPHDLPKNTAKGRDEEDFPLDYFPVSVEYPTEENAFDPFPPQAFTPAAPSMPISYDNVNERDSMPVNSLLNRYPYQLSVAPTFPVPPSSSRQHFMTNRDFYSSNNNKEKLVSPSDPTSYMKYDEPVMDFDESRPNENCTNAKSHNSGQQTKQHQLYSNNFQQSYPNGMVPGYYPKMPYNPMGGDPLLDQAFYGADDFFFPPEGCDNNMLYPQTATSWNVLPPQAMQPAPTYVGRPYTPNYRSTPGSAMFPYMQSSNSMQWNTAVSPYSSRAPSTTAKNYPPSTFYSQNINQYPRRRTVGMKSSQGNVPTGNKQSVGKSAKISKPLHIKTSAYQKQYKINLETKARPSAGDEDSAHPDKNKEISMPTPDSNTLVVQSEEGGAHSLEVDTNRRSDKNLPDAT

Sequence	PBM E-score
GTGTGAAC	0.169
ATATCAAG	0.139
TAGATGAA	0.279
GCGAAACA	0.134
ACAAAATG	0.0682
GCGATGCA	-0.234
CCAGGAGA	-0.24
AAGTTGAA	0.134
ATTACAAC	-0.0498
CGCCCCAG	0.0509
GCTTTTAA	-0.0048
AGCGGGGA	0.111
CTCTGAAC	-0.092
CCCCACCC	0.361
AGGTTTCG	0.144
ACCAGTCT	-0.25
AACAAATT	0.268
TATCAAAA	0.302
AAAAATTT	0.138
ATTTATTC	0.121
CCTTGTGC	-0.0236
CTACAAAA	0.228

Sequence	PBM E-score
GTTAATAA	0.0895
GAGAGAAC	-0.0294
AGTGTAGG	0.00693
AACTTATG	0.0251
ACCGCGCG	0.273
CCCGATAG	0.0566
AACGAAAG	0.0635
CTCAAGGA	-0.181
ACTACTCA	-0.0467
TGTACTAA	0.053
GGAGGGGA	0.366
GGTGGGAA	0.127
CGGGTTAC	0.0422
AAAAGAAG	0.072
CAGTAGGC	-0.0958
AGACTGGA	-0.0847
AACAGAAG	-0.0718
ATGAGACC	-0.144
AGTATCAA	0.217
ATTAAAGA	0.0703
TCCGCCCA	-0.107
AAGAGCTC	-0.0902

Sequence	PBM E-score
ATTGAAAG	0.0623
ACAGTTGC	-0.0387
GGCGCAAA	0.218
CAACCGCG	0.0561
ACCTGTCA	0.0912
TGTTTAAA	0.26
TCGTTTCA	0.467
CACACCAA	0.115
CCCGCCCC	0.32
CACGAAAC	0.266
TCGTTTAA	0.155
CTGGTCGA	-0.196
CATTTTCA	0.273
ATAGCCTG	-0.0913
GATCAAAA	0.194
ATATCAAA	0.3
AAACACTC	0.288
CGTTTCCC	0.165
AATAAAAC	0.245
GAACAAAC	0.181
AAGGGAGT	-0.232
TAGCGAAA	0.118

Sequence	PBM E-score
ATGTTTTC	0.172
ACATCTTC	0.261
CATTAAAG	0.034
AGGGTGGA	-0.218
CCGGTTTC	0.298
AAGCCCCA	-0.237
TGTAAAAA	0.334
CATGGCAA	0.0424
GGTGCGAA	0.2
AAACATAC	0.241
AACTATCA	0.262
CTGTAACA	0.268
TTCAAGAA	0.247
GGCCAAAA	0.0718
AAAACAAC	0.154
GATGGTAA	0.0297
ACTGGGAA	0.0846
CACTGGAA	-0.101
ATGGCCGC	-0.0598
CCGTTTTA	0.304
GCACGCCA	-0.201
AGAAAAAC	0.146
